PubChem BioAssay (EPA / NIEHS)
Inconclusive results are not listed. Activity calls are given as the source filed them. The calls were made as follows: active = hit-call score of the fitted dose curve at least 0.9, where 1 is the maximum; inconclusive = response in the unintended direction; inactive = score below 0.9.

These compounds were tested against human Retinoid X Receptor beta (RXRb), RXRB (gene 6257) (UniProt P28702) (assay: ATG_RXRb_TRANS: Attagene TRANS-FACTORIAL HepG2 Assay for human Retinoid X Receptor beta (RXRb) (AID 2283013)).
Protocol: ATG_TRANS is a cell-based, multiplexed-readout assay that uses HepG2, a human liver cell line, with measurements taken at 24 hours after chemical dosing in a 24-well plate.ATG_RXRb_TRANS is one of 30 assay component(s) measured or calculated from the ATG_TRANS assay. It is designed to make measurements of mRNA induction, a form of inducible reporter, as detected with fluorescence intensity signals by Reverse transcription polymerase chain reaction (RT-PCR) and Capillary electrophoresis technology.Data from the assay component ATG_RXRb_TRANS was analyzed into 1 assay endpoint. This assay endpoint, ATG_RXRb_TRANS, was analyzed in the positive analysis fitting direction relative to DMSO as the negative control and baseline of activity. Using a type of inducible reporter, measures of mRNA for gain-of-signal activity can be used to understand the reporter gene at the transcription factor-level as they relate to the gene RXRB. Furthermore, this assay endpoint can be referred to as a primary readout, because this assay has produced multiple assay endpoints where this one serves a reporter gene function. To generalize the intended target to other relatable targets, this assay endpoint is annotated to the nuclear receptor intended target family, where the subfamily is non-steroidal.
Human liver HepG2 cells are transiently transfected with multiple reporter transcription units (MRTUs) in 6-well plates using FuGene 6 reagent (Roche; 3 ml FuGene/1 mg DNA). The MRTU constructs are regulated by a cis-regulating element (promoter). […] A major difference between the CIS and TRANS system is that in CIS activities of endogenous TFs are measured, whereas the TRANS assay evaluates changes in activities of exogenous, chimeric NR-Gal4 proteins. […] At the end of 24 hour incubation, total RNA was isolated using TriZol reagent (Invitrogen). The isolated RNA is then reverse-transcribed using oligo(dT) primer and Mo-MLV reverse transcriptase (Invitrogen) with DNAse I (Ambion) treatment for 30 min. The one-tenth of the produced cDNA was amplified by PCR using Taq DNA polymerase (Invitrogen) and two reporter sequence-specific primers. The PCR products were fluorescently labeled by primer extension with 6-arboxyfluorescein (6-FAM) 5'-labeled reporter sequence-specific primer (2 min at 95 C, 20 s at 68 C and 10 min at 72 C) and these products were digested with 5U of HpaI (New England Biolabs) for 2h at 37 C. The fragments were purified using Qiaquick PCR columns (Qiagen), analyzed on an ABI 3130xL genetic analyzer (Applied Biosystems) with peak positions identified by using a set of X-rhodamine (ROX)-labeled MapMarker1000 molecular weight standards (BioVentures). The raw capillary electrophoresis data was processed using Attagraph software (Attagene).

Sequence of human Retinoid X Receptor beta (RXRb), RXRB (gene 6257) (P28702 whole entry, looked up): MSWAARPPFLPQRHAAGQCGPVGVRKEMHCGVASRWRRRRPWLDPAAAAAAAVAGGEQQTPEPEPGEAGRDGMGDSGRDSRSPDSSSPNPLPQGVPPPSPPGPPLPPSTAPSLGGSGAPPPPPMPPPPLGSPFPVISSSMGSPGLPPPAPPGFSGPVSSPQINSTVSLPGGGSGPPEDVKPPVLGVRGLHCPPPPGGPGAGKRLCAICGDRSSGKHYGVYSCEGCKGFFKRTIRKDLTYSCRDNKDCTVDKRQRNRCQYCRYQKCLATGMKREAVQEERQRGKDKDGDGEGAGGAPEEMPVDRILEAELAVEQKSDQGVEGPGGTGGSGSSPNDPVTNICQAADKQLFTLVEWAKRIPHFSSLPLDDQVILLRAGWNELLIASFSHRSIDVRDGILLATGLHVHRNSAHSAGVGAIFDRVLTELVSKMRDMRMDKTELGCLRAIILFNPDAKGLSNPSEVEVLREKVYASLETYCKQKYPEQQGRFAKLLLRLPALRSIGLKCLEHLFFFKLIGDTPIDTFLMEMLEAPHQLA

outcome, inactive:
O=C(CC(=O)c1ccccc1)c1ccccc1, COc1ccc(CCO)cc1, CC(C=O)Cc1ccc(C(C)(C)C)cc1 (stereo not given), CN(C)C(=S)SC(=S)N(C)C, OCCc1ccccc1, CCCCOCC, CCCCC(CC)(CO)CO, O=C(Nc1ccc2c(c1)Cc1ccccc1-2)C(F)(F)F, C=Cc1ccc(C(C)(C)C)cc1, O=C(Nc1ccc([N+](=O)[O-])cc1)Nc1ccc([N+](=O)[O-])cc1 (tested in a mixture with another compound), COc1ccc(CCC(C)=O)cc1, c1ccc(CCc2ccccc2)cc1, O=C1OC2(c3ccccc31)c1ccc(O)c(Br)c1Oc1c2ccc(O)c1Br, O=C(O)COCC(=O)O, C[C@H](CCC(=O)NCC(=O)O)[C@H]1CC[C@H]2[C@@H]3[C@H](O)C[C@@H]4C[C@H](O)CC[C@]4(C)[C@H]3C[C@H](O)[C@]12C, O=C1OC(=O)c2c(Cl)c(Cl)c(Cl)c(Cl)c21, C=CCCCCCCCCCC, CC(C)CCOC(=O)c1ccccc1, CCc1ccc(O)c(OC)c1, Cc1cc(C)nc(NS(=O)(=O)c2ccc(N)cc2)n1, CCO/C=C1\N=C(c2ccccc2)OC1=O, OC[C@H]1O[C@@H]2O[C@H]3[C@H](O)[C@@H](O)[C@@H](O[C@H]4[C@H](O)[C@@H](O)[C@@H](O[C@H]5[C@H](O)[C@@H](O)[C@@H](O[C@H]6[C@H](O)[C@@H](O)[C@@H](O[C@H]7[C@H](O)[C@@H](O)[C@@H](O[C@H]8[C@H](O)[C@@H](O)[C@@H](O[C@H]9[C@H](O)[C@@H](O)[C@@H](O[C@H]1[C@H](O)[C@H]2O)O[C@@H]9CO)O[C@@H]8CO)O[C@@H]7CO)O[C@@H]6CO)O[C@@H]5CO)O[C@@H]4CO)O[C@@H]3CO, CC=Cc1ccc(OCC)c(O)c1, CN1C(=O)c2ccccc2C1=O, Nc1c(S(=O)(=O)O)cc(Br)c2c1C(=O)c1ccccc1C2=O, IC(I)I, CC(C)=CCCC(C)CC(=O)O (stereo not given), C=C(C)CNCC, C=Cc1ccncc1, CCC(=O)O[C@@H]1C[C@H]2CC[C@]1(C)C2(C)C, ON=C1CCCCC1, O=C(O)CCCCCCCCC(=O)O, Cc1cc(S(=O)(=O)O)ccc1N=Nc1c(O)ccc2ccccc12

AC50, active:
CC(C)C(OC(=O)c1ccccc1)C(C)(C)COC(=O)c1ccccc1 (stereo not given) 25.4 µM, c1ccc(Oc2ccccc2)cc1 114 µM, CC(C)c1ccccc1O 75.5 µM, CCc1cc(C(C)(C)C)c(O)c(C(C)(C)C)c1 0.325 µM, Cc1cccc(Nc2ccccc2)c1 28 µM, CCCC(=O)C(CC)Sc1ccoc1C (stereo not given) 46.1 µM, Nc1ccc(NCCO)c([N+](=O)[O-])c1 18.1 µM
